In PubChem BioAssay one finds inhibition data, which are given here for 15 compounds.

Each structure is given as a SMILES string. The source made the active and inactive calls.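 How the source made its calls: active means inhibition above the hit cutoff set in the earlier primary screen (cut at about 27% in these data); inactive means the rest.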

This assay deals with Protein phosphatase methylesterase 1 (Homo sapiens) (UniProt Q9Y570). Kind of assay: human PME-1 methylesterase inhibition confirmation – biochemical, fluorescence polarization, FP-Rh probe, triplicate (AID 2171).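 Further: 0% = enzyme with DMSO and 100% = wells lacking PME-1.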 The note with it: recombinant PME-1, FP-Rh probe fluorescence polarization; at 5.9 µM; hits give high values. In general terms: Fluorescence polarisation rises when a labelled molecule tumbles more slowly, as on binding a larger partner.
Sequence of Protein phosphatase methylesterase 1 (Homo sapiens) (Q9Y570 whole entry, looked up): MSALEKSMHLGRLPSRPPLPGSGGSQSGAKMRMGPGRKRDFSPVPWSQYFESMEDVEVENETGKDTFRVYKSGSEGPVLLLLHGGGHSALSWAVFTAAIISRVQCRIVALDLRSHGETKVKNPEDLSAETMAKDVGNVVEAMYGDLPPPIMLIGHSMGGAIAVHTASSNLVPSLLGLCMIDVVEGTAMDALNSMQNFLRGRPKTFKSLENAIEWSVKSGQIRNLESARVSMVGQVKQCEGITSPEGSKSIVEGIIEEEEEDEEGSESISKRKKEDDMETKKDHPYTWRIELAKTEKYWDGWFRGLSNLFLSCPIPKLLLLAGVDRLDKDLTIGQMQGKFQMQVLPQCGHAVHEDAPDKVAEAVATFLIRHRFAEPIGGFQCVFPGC
The inhibition is the change of the read-out against control, counted positive when it falls. On to `COc1ccc(OCCn2cc(/C=N/NC(=O)c3ccncc3)c3ccccc32)cc1`, for which the inhibition was -21.9% (inactive).

Consider `N#CC1=C(N)C(C#N)(C#N)C(c2ccncc2)C2CN(C(=O)OCc3ccccc3)CC=C12` (stereo not given), for which the inhibition is 28.3% (active).

On to `CCOC(=O)N1CC=C2C(C#N)=C(N)C(C#N)(C#N)[C@H](c3ccc(OC(C)C)c(OCC)c3)[C@H]2C1`, for which the inhibition was 41.6% (active).

Consider `Cn1c(=O)c(C#N)c(-c2ccc(F)cc2)c2cc(C(=O)c3cc(Cl)cc(Cl)c3O)cnc21`, for which the inhibition is 59.1% (active).

On to `N#C/C(=C/c1ccc(O)c(O)c1)c1nc2ccccc2[nH]1`, for which the inhibition is -30.6% (inactive).

With `COc1ccc(NC(=O)C2CCN(C(=O)c3cccs3)CC2)cc1OC`, the inhibition was 5.2% (inactive).

Turning to `c1ccc2sc(Nc3nc4cc5c(cc4s3)OCO5)nc2c1`, the inhibition was 49.7% (active).

For the compound `Cc1cc(C)cc(NC(=S)NCCc2c[nH]c3ccccc23)c1`, the inhibition is 25.5% (inactive).

As for `COc1ccc(Nc2ncnc3sc(-c4ccccc4)cc23)cc1`, the inhibition was 10.1% (inactive).

For `O=C(O)CCNc1ccc(NCCC(=O)O)c2c1C(=O)c1ccccc1C2=O`, the inhibition is 16.7% (inactive).

As to `O=C(COC(=O)/C=C/c1cccs1)Nc1nc(-c2cccc(Br)c2)cs1`, the inhibition was 14.9% (inactive).

In the case of `Cc1c(Cl)cccc1Nc1nc(N)nc(CSc2nc3ccccc3s2)n1`, the inhibition is 25.1% (inactive).

For the compound `Cc1ccc(C(=O)Nc2nnc(CC(=O)N/N=C/c3ccc(O)c(O)c3)s2)cc1`, the inhibition was -26.6% (inactive).

With `CCN1C(=O)/C(=C2/Sc3ccccc3N2CC)S/C1=N\c1ncn[nH]1`, the inhibition was 42.6% (active).

`CC(C)(C)c1ccc(NC(=O)C2=CC=CN3CCS(=O)(=O)N=C23)cc1`: the inhibition is 9.34% (inactive).
